About 7,900 targets were measured; listed, in parts, are those with a hit and a random draw of the rest. About 0.6% of all pairs of compound and target were hits.
Experiments:
Test in all cases: log2 fold change, soluble protein after heating vs DMSO (PISA); higher = thermal stabilisation; K562 cells, 10 uM, 30 min; active = over 0.2 and 3.5 SD of the protein, either way, in both replicates (recomputed)
[1] = compound: C1=CC=C(C=C1)[C@H](COC2=CC3=C(C=C2)NC(=O)N3)NC(=O)C4=CC=CN(C4=O)CC5=CC(=C(C=C5)F)F
How it was run: (§1)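 K562 cells at 2×10^6 cells/mL were treated for 30 min with 10 μM compound, and aliquots were heated for 3 min over 48°C-58°C before pooling. Extraction used PBS with 0.5% NP-40 at 4°C, and soluble protein was the supernatant after 21,000xg for 90 min, measured by TMTpro 16plex LC-MS/MS with channel sums equalised. Thermal stability values, relative to control samples and from duplicates, are log2 fold changes.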

[2] = compound: CC1=C(SC2=C1C(=N[C@H](C3=NN=C(N32)C)CC(=O)N)C4=CC=C(C=C4)Cl)C
How it was run: as §1

[3] = compound: CC1=C2C(=CC=C1)N=C(N(C2=O)C3=CC=CC=C3C)CN4C=NC5=C(N=CN=C54)N
How it was run: as §1

[4] = compound: Cc1sc2c(c1C)C(c1ccc(Cl)cc1)=N[C@@H](CC(=O)OC(C)(C)C)c1nnc(C)n1-2
How it was run: as §1

[5] = compound: c1ccc([C@@H]2C[C@H]2NC2CCNCC2)cc1
How it was run: as §1

Measured: log2 fold change

GINS2 (UniProt Q9Y248)
inactive: [1] -0.011 | [2] 0.102 | [3] 0.115 | [4] -0.033 | [5] -0.026

FBXO7 (UniProt Q9Y3I1)
inactive: [1] -0.002 | [2] 0.033 | [3] 0.045 | [4] -0.033 | [5] 0.024

IFI30 (UniProt P13284)
inactive: [1] -0.066 | [2] 0.01 | [3] -0.06 | [4] 0.004 | [5] 0.048

HBQ1 (UniProt P09105)
inactive: [1] 0.023 | [2] 0.135 | [3] 0.092 | [4] -0.147 | [5] -0.037

H2AFX (UniProt P16104)
inactive: [1] 0.103 | [2] -0.353 | [3] -0.374 | [4] -0.043 | [5] 0.206

FLNA (UniProt P21333)
inactive: [1] -0.11 | [2] 0.016 | [3] 0.049 | [4] 0.019 | [5] -0.008

H1FX (UniProt Q92522)
UniProt Q92522, sequence (Q92522 whole entry, looked up): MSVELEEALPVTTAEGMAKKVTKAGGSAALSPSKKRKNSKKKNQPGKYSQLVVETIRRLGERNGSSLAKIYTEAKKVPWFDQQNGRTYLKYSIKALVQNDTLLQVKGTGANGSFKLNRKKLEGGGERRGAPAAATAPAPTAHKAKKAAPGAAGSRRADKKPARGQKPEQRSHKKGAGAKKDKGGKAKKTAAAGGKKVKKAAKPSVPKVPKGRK
inactive: [1] 0.088 | [2] -0.146 | [3] -0.21 | [4] 0.135 | [5] -0.005

GLA (UniProt P06280)
inactive: [1] 0.019 | [2] -0.019 | [3] -0.01 | [4] 0.007 | [5] 0.017

GSTM4 (UniProt Q03013)
UniProt Q03013, sequence (Q03013 whole entry, looked up): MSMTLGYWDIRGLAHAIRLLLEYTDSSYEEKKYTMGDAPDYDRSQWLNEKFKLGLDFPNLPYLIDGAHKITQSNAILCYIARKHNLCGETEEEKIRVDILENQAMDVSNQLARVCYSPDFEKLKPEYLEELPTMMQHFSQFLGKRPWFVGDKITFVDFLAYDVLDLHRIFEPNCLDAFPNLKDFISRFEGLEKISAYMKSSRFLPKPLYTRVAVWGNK
inactive: [1] 0.064 | [2] 0.063 | [3] -0.114 | [4] -0.027 | [5] 0.03

GLUD1 (UniProt P00367)
inactive: [1] 0.046 | [2] 0.065 | [3] -0.004 | [4] 0.071 | [5] -0.03

HECTD1 (UniProt Q9ULT8)
UniProt Q9ULT8, sequence (Q9ULT8 whole entry, looked up): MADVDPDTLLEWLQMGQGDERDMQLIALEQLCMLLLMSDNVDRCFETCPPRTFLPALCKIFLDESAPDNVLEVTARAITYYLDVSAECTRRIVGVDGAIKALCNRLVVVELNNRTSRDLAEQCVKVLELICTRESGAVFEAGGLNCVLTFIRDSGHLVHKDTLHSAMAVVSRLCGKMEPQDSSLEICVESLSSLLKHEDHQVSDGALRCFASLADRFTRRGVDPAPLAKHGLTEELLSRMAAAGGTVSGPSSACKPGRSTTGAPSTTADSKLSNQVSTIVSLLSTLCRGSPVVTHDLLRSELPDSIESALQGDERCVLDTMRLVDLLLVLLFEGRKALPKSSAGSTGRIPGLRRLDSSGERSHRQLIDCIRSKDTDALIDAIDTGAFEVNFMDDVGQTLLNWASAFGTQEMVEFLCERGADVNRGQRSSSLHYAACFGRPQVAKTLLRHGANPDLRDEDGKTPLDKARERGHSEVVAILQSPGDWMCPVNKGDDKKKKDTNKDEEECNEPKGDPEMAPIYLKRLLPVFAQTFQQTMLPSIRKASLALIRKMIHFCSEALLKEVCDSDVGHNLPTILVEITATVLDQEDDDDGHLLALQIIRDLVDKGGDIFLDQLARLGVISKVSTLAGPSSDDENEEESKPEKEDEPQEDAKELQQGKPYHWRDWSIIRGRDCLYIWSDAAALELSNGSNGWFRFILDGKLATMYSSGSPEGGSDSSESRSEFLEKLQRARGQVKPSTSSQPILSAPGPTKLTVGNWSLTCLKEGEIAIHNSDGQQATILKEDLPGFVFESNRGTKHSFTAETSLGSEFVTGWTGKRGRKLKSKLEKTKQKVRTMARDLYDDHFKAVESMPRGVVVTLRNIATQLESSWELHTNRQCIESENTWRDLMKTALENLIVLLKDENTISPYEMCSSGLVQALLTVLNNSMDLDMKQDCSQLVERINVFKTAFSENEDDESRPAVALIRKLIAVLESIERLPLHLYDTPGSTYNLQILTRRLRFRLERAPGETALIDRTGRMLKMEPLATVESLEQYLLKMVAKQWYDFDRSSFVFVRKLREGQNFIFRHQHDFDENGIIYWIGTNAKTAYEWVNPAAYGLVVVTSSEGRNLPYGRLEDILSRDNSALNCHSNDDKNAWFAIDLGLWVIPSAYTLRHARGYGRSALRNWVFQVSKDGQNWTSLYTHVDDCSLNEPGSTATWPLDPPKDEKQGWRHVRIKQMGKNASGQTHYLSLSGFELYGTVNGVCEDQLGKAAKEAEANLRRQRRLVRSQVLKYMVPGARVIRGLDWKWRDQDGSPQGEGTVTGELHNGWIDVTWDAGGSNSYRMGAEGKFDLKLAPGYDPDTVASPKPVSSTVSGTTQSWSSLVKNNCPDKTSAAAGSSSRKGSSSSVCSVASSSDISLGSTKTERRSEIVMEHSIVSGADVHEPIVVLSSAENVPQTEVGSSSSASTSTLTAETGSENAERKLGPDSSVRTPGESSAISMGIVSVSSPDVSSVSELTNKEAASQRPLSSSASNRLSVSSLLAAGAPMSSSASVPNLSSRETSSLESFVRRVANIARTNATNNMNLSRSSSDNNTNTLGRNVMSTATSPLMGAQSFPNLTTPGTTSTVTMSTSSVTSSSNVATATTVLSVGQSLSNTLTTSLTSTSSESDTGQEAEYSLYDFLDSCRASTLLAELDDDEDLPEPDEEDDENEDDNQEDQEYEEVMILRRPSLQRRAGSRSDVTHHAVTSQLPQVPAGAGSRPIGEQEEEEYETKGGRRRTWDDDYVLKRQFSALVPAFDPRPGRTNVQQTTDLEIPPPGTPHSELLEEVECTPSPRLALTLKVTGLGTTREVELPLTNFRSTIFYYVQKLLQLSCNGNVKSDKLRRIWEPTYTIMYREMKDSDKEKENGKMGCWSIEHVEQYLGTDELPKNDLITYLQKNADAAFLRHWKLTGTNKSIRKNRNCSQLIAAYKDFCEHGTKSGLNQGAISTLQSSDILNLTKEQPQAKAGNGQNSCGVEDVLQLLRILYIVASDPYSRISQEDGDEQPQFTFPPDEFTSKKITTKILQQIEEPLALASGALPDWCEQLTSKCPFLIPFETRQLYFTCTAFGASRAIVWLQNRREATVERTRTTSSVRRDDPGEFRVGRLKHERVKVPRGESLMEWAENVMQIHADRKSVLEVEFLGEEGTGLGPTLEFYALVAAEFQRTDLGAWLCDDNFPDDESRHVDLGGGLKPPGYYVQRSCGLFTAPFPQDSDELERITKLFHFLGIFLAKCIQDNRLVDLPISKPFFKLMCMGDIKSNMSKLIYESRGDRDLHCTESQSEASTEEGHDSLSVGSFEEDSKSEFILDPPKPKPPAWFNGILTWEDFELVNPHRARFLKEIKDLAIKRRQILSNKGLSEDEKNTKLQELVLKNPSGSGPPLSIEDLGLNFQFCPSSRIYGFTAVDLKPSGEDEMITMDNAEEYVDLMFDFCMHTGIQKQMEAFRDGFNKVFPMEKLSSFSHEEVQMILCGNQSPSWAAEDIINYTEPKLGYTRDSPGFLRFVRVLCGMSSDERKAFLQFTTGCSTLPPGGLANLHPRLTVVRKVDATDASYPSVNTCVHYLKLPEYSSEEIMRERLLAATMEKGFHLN
inactive: [1] 0.009 | [2] 0 | [3] 0.098 | [4] 0.051 | [5] -0.004

GSK3B isoform 2 (UniProt P49841)
UniProt P49841, sequence (P49841 whole entry, looked up): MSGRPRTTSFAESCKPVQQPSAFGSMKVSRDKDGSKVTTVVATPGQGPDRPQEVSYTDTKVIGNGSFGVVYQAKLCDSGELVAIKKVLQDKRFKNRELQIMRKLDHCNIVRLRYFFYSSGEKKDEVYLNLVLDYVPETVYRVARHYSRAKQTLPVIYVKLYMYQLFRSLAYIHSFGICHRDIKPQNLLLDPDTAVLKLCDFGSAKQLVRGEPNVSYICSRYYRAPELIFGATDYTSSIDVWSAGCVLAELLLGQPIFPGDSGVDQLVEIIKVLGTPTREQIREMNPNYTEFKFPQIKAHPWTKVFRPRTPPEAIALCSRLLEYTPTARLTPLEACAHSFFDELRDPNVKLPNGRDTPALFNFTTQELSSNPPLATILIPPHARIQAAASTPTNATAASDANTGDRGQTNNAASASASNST
inactive: [1] 0 | [2] 0.083 | [3] 0.026 | [4] -0.016 | [5] -0.008

GSR (UniProt P00390)
inactive: [1] 0.006 | [2] 0.044 | [3] 0.034 | [4] -0.023 | [5] -0.003

GNS (UniProt P15586)
inactive: [1] 0.037 | [2] 0.011 | [3] 0.013 | [4] -0.001 | [5] 0.027

GTF3A (UniProt Q92664)
inactive: [1] 0.002 | [2] -0.001 | [3] 0.08 | [4] -0.072 | [5] -0.071

IFT74 (UniProt Q96LB3)
UniProt Q96LB3, sequence (Q96LB3 whole entry, looked up): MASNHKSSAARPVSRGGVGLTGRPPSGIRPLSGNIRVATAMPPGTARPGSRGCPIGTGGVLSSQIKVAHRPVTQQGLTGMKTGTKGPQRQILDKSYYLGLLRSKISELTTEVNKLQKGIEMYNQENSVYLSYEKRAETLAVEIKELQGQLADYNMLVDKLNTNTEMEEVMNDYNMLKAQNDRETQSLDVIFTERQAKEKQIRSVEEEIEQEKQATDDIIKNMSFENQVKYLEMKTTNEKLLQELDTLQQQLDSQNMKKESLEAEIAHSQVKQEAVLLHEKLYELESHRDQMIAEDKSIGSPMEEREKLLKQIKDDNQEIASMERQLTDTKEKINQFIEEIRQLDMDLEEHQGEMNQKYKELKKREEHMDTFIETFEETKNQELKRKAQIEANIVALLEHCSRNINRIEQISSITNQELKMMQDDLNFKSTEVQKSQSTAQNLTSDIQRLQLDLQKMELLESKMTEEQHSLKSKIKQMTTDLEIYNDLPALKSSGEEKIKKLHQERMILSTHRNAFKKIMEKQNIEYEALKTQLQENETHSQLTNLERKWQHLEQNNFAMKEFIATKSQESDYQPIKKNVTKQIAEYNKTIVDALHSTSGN
inactive: [1] 0.134 | [2] 0.11 | [3] 0.163 | [4] 0.003 | [5] -0.069

HBA1 (UniProt P69905)
UniProt P69905, sequence (P69905 whole entry, looked up): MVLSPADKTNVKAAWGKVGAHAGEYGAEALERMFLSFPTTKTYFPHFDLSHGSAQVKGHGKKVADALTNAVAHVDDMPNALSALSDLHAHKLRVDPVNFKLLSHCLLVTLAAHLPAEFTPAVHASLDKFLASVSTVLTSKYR
inactive: [1] -0.003 | [2] 0.163 | [3] 0.005 | [4] -0.167 | [5] -0.023

FBXO42 (UniProt Q6P3S6)
inactive: [1] -0.022 | [2] 0.017 | [3] 0.094 | [4] 0.141 | [5] 0.077

GCSH (UniProt P23434)
UniProt P23434, sequence (P23434 whole entry, looked up): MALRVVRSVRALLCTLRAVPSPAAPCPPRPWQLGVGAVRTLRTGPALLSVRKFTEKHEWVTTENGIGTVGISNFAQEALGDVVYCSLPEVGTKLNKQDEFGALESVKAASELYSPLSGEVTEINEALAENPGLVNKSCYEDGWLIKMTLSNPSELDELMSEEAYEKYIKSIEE
inactive: [1] 0.029 | [2] -0.004 | [3] -0.043 | [4] 0 | [5] 0.043

FDXR isoform 7 (UniProt P22570)
inactive: [1] -0.069 | [2] 0.106 | [3] 0.038 | [4] -0.037 | [5] -0.01

GATA1 (UniProt P15976)
UniProt P15976, sequence (P15976 whole entry, looked up): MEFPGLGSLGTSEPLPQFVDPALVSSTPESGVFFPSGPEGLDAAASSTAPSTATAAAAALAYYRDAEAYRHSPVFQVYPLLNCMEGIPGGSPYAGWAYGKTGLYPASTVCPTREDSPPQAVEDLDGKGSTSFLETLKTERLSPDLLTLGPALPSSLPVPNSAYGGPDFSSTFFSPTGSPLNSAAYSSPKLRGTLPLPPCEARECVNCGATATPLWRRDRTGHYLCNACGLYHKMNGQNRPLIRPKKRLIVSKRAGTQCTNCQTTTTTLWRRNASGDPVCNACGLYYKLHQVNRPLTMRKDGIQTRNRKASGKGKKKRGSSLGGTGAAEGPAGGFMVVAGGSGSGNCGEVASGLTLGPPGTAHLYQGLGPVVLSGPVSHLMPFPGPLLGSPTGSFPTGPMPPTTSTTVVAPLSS
inactive: [1] 0.061 | [2] -0.014 | [3] 0.064 | [4] 0.117 | [5] 0.029

FUCA2 (UniProt Q9BTY2)
inactive: [1] 0.055 | [2] -0.004 | [3] 0.005 | [4] 0.034 | [5] 0.006

HBZ (UniProt P02008)
UniProt P02008, sequence (P02008 whole entry, looked up): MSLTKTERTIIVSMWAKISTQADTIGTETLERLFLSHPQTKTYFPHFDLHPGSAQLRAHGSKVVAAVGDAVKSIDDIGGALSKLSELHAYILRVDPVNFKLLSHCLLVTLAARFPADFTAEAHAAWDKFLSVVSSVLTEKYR
inactive: [1] 0.047 | [2] 0.191 | [3] 0.091 | [4] -0.132 | [5] -0.009

FUBP3 (UniProt Q96I24)
inactive: [1] 0.009 | [2] 0.002 | [3] 0.017 | [4] 0.065 | [5] 0.006

GNL1 (UniProt P36915)
inactive: [1] -0.042 | [2] -0.007 | [3] 0.099 | [4] -0.037 | [5] -0.038
